Measurements from PubChem BioAssay AID1159580 (chemical genetic matrix, 2015).
The whole screen tested about 5,500 compounds, of which about 2,000 (36%) were called active. Inconclusive results (about 18%) are left out. Rule as the data show it: active = normalized growth mostly below about 0.91 (no sharp cut-off); inconclusive = no clear call, values can overlap the other calls; inactive = mostly above about 0.92. The list shows a part of the results.

Assay: chemical genetic growth profiling, strain panel (AID 1159580);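 also: tested at 20 µM; growth read once vehicle control cultures reached saturation at 30 °C; 1 = growth at the plate median or of vehicle wells; lower values mean less growth of the strain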
Details: S. cerevisiae deletion strains, growth OD

Measured: normalized growth

N#C/C(=C\c1ccc(C(F)(F)F)cc1)c1ccc(O)cc1
active: locus YDL214C, strain PRR2, hits give low values 0.478 | locus YDR477W, strain SNF1, hits give low values 0.497 | locus YER123W, strain YCK3, hits give low values 0.508 | locus YER133W, strain GLC7, hits give low values 0.492 | locus YFR019W, strain FAB1, hits give low values 0.647 | locus YGR040W, strain KSS1, hits give low values 0.53 | locus YGR052W, strain FMP48, hits give low values 0.5 | locus YGR092W, strain DBF2, hits give low values 0.365 | locus YHR030C, strain SLT2, hits give low values 0.308 | locus YHR079C, strain IRE1, hits give low values 0.334 | locus YHR082C, strain KSP1, hits give low values 0.492 | locus YHR205W, strain SCH9, hits give low values 0.359 | locus YJL095W, strain BCK1, hits give low values 0.464 | locus YJL157C, strain FAR1, hits give low values 0.47 | locus YJR066W, strain TOR1 (second series), hits give low values 0.29 | locus YJR066W, strain TOR1, hits give low values 0.435 | locus YKL048C, strain ELM1, hits give low values 0.411 | locus YKL067W, strain YNK1, hits give low values 0.525 | locus YKL101W, strain HSL1, hits give low values 0.465 | locus YKL203C, strain TOR2, hits give low values 0.428 | locus YLR113W, strain HOG1, hits give low values 0.431 | locus YLR133W, strain CKI1, hits give low values 0.498 | locus YLR403W, strain SFP1, hits give low values 0.445 | locus YML070W, strain DAK1, hits give low values 0.535 | locus YMR205C, strain PFK2 (second series), hits give low values 0.54 | locus YNL020C, strain ARK1, hits give low values 0.45 | locus YNL183C, strain NPR1, hits give low values 0.467 | locus YNL307C, strain MCK1 (second series), hits give low values 0.395 | locus YOL136C, strain PFK27, hits give low values 0.492 | locus YOR061W, strain CKA2, hits give low values 0.43 | locus YOR119C, strain RIO1, hits give low values 0.498 | locus YOR231W, strain MKK1, hits give low values 0.469 | locus YPL031C, strain PHO85, hits give low values 0.421 | locus YPL153C, strain RAD53, hits give low values 0.444 | locus YPL204W, strain HRR25, hits give low values 0.453 | locus YPL256C, strain CLN2, hits give low values 0.427
inactive: locus YAR019C, strain CDC15, hits give low values 0.969 | locus YBL105C, strain PKC1, hits give low values 0.968 | locus YBR135W, strain CKS1, hits give low values 0.965 | locus YBR136W, strain MEC1, hits give low values 0.97 | locus YBR160W, strain CDC28, hits give low values 0.976 | locus YDL017W, strain CDC7, hits give low values 0.966 | locus YDL028C, strain MPS1, hits give low values 0.976 | locus YDL101C, strain DUN1, hits give low values 0.979 | locus YDL108W, strain KIN28, hits give low values 0.972 | locus YDL132W, strain cdc53, hits give low values 0.973 | locus YDR052C, strain DBF4, hits give low values 0.988 | locus YDR054C, strain cdc34, hits give low values 0.96 | locus YDR226W, strain ADK1, hits give low values 0.969 | locus YFL009W, strain cdc4, hits give low values 0.967 | locus YFL029C, strain CAK1, hits give low values 0.978 | locus YFR003C, strain YPI1, hits give low values 0.971 | locus YFR028C, strain CDC14, hits give low values 0.964 | locus YIL147C, strain SLN1, hits give low values 0.974 | locus YJL128C, strain PBS2, hits give low values 0.913 | locus YJR016C, strain ILV3, hits give low values 0.974 | locus YKL193C, strain SDS22, hits give low values 0.972 | locus YMR001C, strain CDC5, hits give low values 0.96 | locus YMR277W, strain FCP1, hits give low values 0.963 | locus YNL006W, strain LST8, hits give low values 0.959 | locus YNL161W, strain CBK1, hits give low values 0.967 | locus YNL207W, strain RIO2, hits give low values 0.961 | locus YNL222W, strain SSU72, hits give low values 0.964 | locus YOL078W, strain AVO1, hits give low values 0.973 | locus YOR329C, strain SCD5, hits give low values 0.962 | locus YPL209C, strain IPL1, hits give low values 0.965 | locus YPR025C, strain CCL1, hits give low values 0.971 | locus YPR106W, strain ISR1, hits give low values 0.965 | locus YPR111W, strain DBF20, hits give low values 0.953 | strain NNK1, hits give low values 0.95 | strain TSCII, hits give low values 0.967
